# Reference: PubChem BioAssay (NCATS)
# Inconclusive results are not listed. Where a call stands in place of a potency, no number is given. Active and inactive are the calls of the source. Calls come from the whole dose curve; as a rule, active = well fitted curve in the direction sought with a large enough effect; inconclusive = small, poorly fitted or top-dose-only effect, or another doubt; inactive = no such curve, though single readings can be large; an effect the other way counts as inactive or inconclusive.
# Assays:
# [1] = P-glycoprotein substrates identified in KB-3-1 adenocarcinoma cell line, qHTS therapeutic library screen (AID 1346986); settings: KB-3-1 parental cells viability, CellTiter-Glo, 72 h; series mostly up to 44.5 µM; note: nearly all actives have a fitted effect of over 60% in size
# In short: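 In 1536-well format, 500 cells/well received pinned compound titrations and were incubated 72 h, 5% CO2. Viability was read by CellTiter-Glo; cytotoxic if AC50 < 10 uM and efficacy >50%.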
# [2] = P-glycoprotein substrates identified in KB-8-5-11 adenocarcinoma cell line, qHTS therapeutic library screen (AID 1346987); settings: KB-8-5-11 (P-gp overexpressing) viability, CellTiter-Glo, 72 h; series mostly up to 44.5 µM; note: nearly all actives have a fitted effect of over 65% in size
# In short: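 Luminescence from CellTiter-Glo, read 5 min after addition, quantified survival of KB-8-5-11 (P-gp-overexpressing) cells exposed to compounds for 72 h. AC50 was derived from concentration-response curves.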
Compound,Potency [1],Potency [2],outcome [1],outcome [2]
C=C[C@@H]1[C@H](O[C@@H]2O[C@H](CO)[C@@H](O)[C@H](O)[C@H]2O)OC=C(C(=O)O)[C@H]1CCOC(=O)/C=C/c1ccc(O)c(O)c1,inactive,inactive,,
C[C@@H]1O[C@@H](O[C@H]2[C@H](O[C@H]3[C@H](O[C@H]4CC[C@@]5(C)C(CC[C@]6(C)C5CC=C5[C@@H]7CC(C)(C)CC[C@]7(C(=O)O[C@@H]7O[C@H](CO)[C@@H](O[C@@H]8O[C@@H](C)[C@H](O)[C@@H](O)[C@H]8O)[C@H](O)[C@H]7O)CC[C@]56C)C4(C)C)OC[C@H](O)[C@@H]3O)O[C@H](CO)[C@@H](O)[C@@H]2O)[C@H](O)[C@H](O)[C@H]1O (some centres undefined),,,inactive [at 9.29 µM],inactive [at 9.29 µM]
CC(C)(C)c1ccc(S(=O)(=O)Nc2ccc(Cl)cc2C(=O)c2cc[n+]([O-])cc2)cc1,inactive,inactive,,
CC(C(O)/C=C/C(C)(C)O)C1CCC2(C)C3C(=O)C=C4C(CCC(O)C4(C)C)C3(C)CCC12C (centres undefined),inactive,inactive,,
COC(=O)CC(O)CC(O)/C=C/c1c(C)ccc2c1C(O)CC(C)C2 (centres undefined),inactive,inactive,,
C=C(C)C(=O)O[C@H]1C[C@@](C)(O)C(=O)CC(O)/C(C)=C\[C@H]2OC(=O)C(=C)[C@H]12 (some centres undefined),inactive,inactive,,
CC(=O)OC1/C(C)=C/C(=O)C(OC(C)=O)C(C)(C)/C=C/C(C)C(=O)C2(OC(C)=O)CC(C)C(OC(=O)c3ccccc3)C12 (centres undefined),inactive,inactive,,
CC1(C=O)CC[C@]2(C(=O)O[C@@H]3O[C@H](CO)[C@@H](O)[C@H](O)[C@H]3O)CC[C@]3(C)C(=CCC4[C@@]5(C)C[C@H](O)[C@H](O[C@@H]6OC[C@@H](O)[C@H](O)[C@H]6O)[C@@](C)(CO)C5CC[C@]43C)C2C1 (some centres undefined),,,inactive [at 9.29 µM],inactive [at 9.29 µM]
Nc1nc2c(ncn2[C@@H]2O[C@@H]3COP(=O)(O)O[C@H]3[C@H]2O)c(=O)[nH]1,inactive,inactive,,
COc1cc(C(=O)OC[C@@]2(O)CO[C@@H](O[C@H]3[C@H](Oc4ccc(C(=O)O)cc4OC)O[C@H](CO)[C@@H](O)[C@@H]3O)[C@@H]2O)ccc1O,inactive,inactive,,
C[C@H]1C(=O)N2c3ccccc3[C@@]3(O)C[C@@H]4C(=O)N[C@](C)(c5nc6ccccc6c(=O)n54)N1[C@@H]23,inactive,inactive,,
NC(=O)c1csc(C2OC(CO)C(O)C2O)n1 (centres undefined),inactive,inactive,,
COc1ccc(N2CCOCC2)c2sc(NC(=O)N3CCC(C)(O)CC3)nc12,inactive,inactive,,
COc1cc2occc2c(O[C@@H]2O[C@H](CO)[C@@H](O)[C@H](O)[C@H]2O)c1CCC(=O)O,inactive,inactive,,
COC(=O)C1=CO[C@@H](O[C@@H]2O[C@H](CO)[C@@H](O)[C@H](O)[C@H]2O)[C@@H]2C(COC(C)=O)=C[C@H](O)[C@H]12,inactive,inactive,,
O=C(CC1C(=O)Nc2ccccc21)OC[C@H]1O[C@@H](OCCc2ccc(O)cc2)[C@H](O)[C@@H](O)[C@@H]1O (some centres undefined),inactive,inactive,,
CC1=C2C(O)C(=O)OC(c3ccoc3)C2(C)CCC1O (centres undefined),inactive,inactive,,
CCCn1c(=O)c2[nH]c(-c3ccc(OCC(=O)O)cc3)nc2n(CCC)c1=O,inactive,inactive,,
CCOC(=O)C(CCc1ccccc1)NC1CSC(c2cccs2)CN(CC(=O)O)C1=O (centres undefined),inactive,inactive,,
Cc1c2cc(c(C(=O)O)c1C)OC1OC(C(O)C(O)C1O)C(O)C(O)C1OC(O2)C(O)C(O)C1O (centres undefined),inactive,inactive,,
COc1c(C)c(OCC(O)C(C)(C)O)cc2c1COC2=O (centres undefined),inactive,inactive,,
C=CC(C)(CC/C=C(\C)C(=O)OC)OC1OC(COC(=O)CC(C)(O)CC(=O)O)C(OC2OC(CO)C(O)C(O)C2O)C(O)C1O (centres undefined),inactive,inactive,,
COc1c2c(c(C)c3c1C(=O)OC3)OC1(C)CC(O)C(C(C)(C)O)C(C)(CCC(=O)O)C1C2 (centres undefined),inactive,inactive,,
COc1cc2c3c(cc4ccccc4c3c1O)NC2=O,inactive,inactive,,
CCOCc1cc(OC)c(-c2ccc(C[C@H](NC(=O)c3c(F)cccc3F)C(=O)O)cc2)c(OC)c1,inactive,inactive,,
C[C@H](Nc1ncnc2nc[nH]c12)c1cc2ccc(F)cc2nc1-c1ccccn1,inactive,inactive,,
CC(C)(C)C(=O)CN1C(=O)[C@H](NC(=O)Nc2cccc(C(=O)O)c2)CN(C2CCCCC2)c2ccccc21,inactive,inactive,,
